# Residue numbers refer to the chain shown, from its start. The full ranking holds about 5,800 sequences; the median of “enrichment r” is about 0.54, and the highest 2% start at about 16. Shown is part of a subset that was picked to be rich in the highest values.
# B1: chr5:128187618:128187661:+|3pUTR|ENSG00000064651|msi1_unk|FALSE|overlapping (ssRNA)
# RNA: GGGAGUUCUACAGUCCGACGAUCUCCUUUAUAAGUCAUUAAAAUAAUGUUUCAUCAAAUGGUUAAAUGGACCACUGGUUUCUUAGAGAAAUGUUUUUAGGCUUAAUUCAUUCAAUUGUCAAGUACACUUAGUCUUAAUACACUCAACAGAGGAUUGAGCAUCA
# B2: chr6:149410404:149410522:+|3pUTR|ENSG00000055208|unk|FALSE|bound_elsewhere (ssRNA)
# RNA: GGGAGUUCUACAGUCCGACGAUCUUAUAUUUCUAUAUGUAUAGUGUAAUAGCCUUUUGUUAACUAAUUUUCUUUUUUCCUUUUAGUAAUUAAGCACGAUCAUGUCCCUUUUUAAGCCUUACCUGAGAGGAACAAUGCCUUAAACAACAGAGGAUUGAGCAUCA
# B3: chr2:15946816:15946917:+|3pUTR|ENSG00000134323|unk|FALSE|unique (ssRNA)
# RNA: GGGAGUUCUACAGUCCGACGAUCUAUAUGCCUUUUUCCUAGCCUGUUUCUUCCUGUUAAUGUAUUUGUUCAUGUUUGGUGCAUAGAACUGGGUAAAUGCAAAGUUCUGUGUUUAAUUUCUUCAAAAUGUAUAUAUUUAGUGCUCAACAGAGGAUUGAGCAUCA
# B4: chr12:89590234:89590335:-|3pUTR|ENSG00000070961|msi1|FALSE|bound_elsewhere (ssRNA)
# RNA: GGGAGUUCUACAGUCCGACGAUCUUUGCCUACAAUUUACCUUGUUAAAUAUUGUAGAUAAAUUGCUAAUACUAAUAGCCAAAUAGAUAACACUAAUGCUUUGUUUAAAAAAACGAAAAAAACAAAACAAAACAAAAAAACAUGCAACAGAGGAUUGAGCAUCA
# B5: ENSG00000198589:be:win_9101|3pUTR|ENSG00000198589|bound_else_gene|NA|bound_elsewhere_windowed (ssRNA)
# RNA: GGGAGUUCUACAGUCCGACGAUCUUCAAGCAUGUUUUAGACCUAGAAAAGUAUGGUUUGGGGGAGGCUAUUUUAUUGUGUGGUUAGCACAAGGAAUCUAAUUUAUAGCAAGUGUGAAAUAGUUACCAUUUUUUCCUGAUCUGUCAACAGAGGAUUGAGCAUCA
# B6: chr10:52765379:52768136:-|three_prime_utr|ENSG00000165471|control|control|control (ssRNA)
# RNA: GGGAGUUCUACAGUCCGACGAUCUUGUUCCUUUUGUGGGCAAUCACUAAAAAUGAUCACUAACAGCACCAACAAAGCAAUAAUAGUAGUAGUAGUAGUUAGCAGCAGCAGUAGUAGUCAUGCUAAUUAUAUAAUAUUUUUAAUCAACAGAGGAUUGAGCAUCA
# B7: ENSG00000198589:be:win_9151|3pUTR|ENSG00000198589|bound_else_gene|NA|bound_elsewhere_windowed (ssRNA)
# RNA: GGGAGUUCUACAGUCCGACGAUCAUUGUGUGGUUAGCACAAGGAAUCUAAUUUAUAGCAAGUGUGAAAUAGUUACCAUUUUUUCCUGAUCUGUCAUCUUCAUAGCACAACAAAACGAAAUGAUGGAAAUGCUCUUGAGCUCACCAACAGAGGAUUGAGCAUCA
# B8: ENSG00000198589:be:win_9201|3pUTR|ENSG00000198589|bound_else_gene|NA|bound_elsewhere_windowed (ssRNA)
# RNA: GGGAGUUCUACAGUCCGACGAUCACCAUUUUUUCCUGAUCUGUCAUCUUCAUAGCACAACAAAACGAAAUGAUGGAAAUGCUCUUGAGCUCACAACAUUUGUUUUUCUUUUAAAGUAAAUGCAAGUACCAAAGCUCACUACUGCAACAGAGGAUUGAGCAUCA
# B9: chr6:149410404:149410522:+|3pUTR|ENSG00000055208|unk|total|mutant (ssRNA)
# RNA: B2 RNA with U41C, A42C, U49C, A50C, U83C, A84C
# B10: chr3:112140897:112141281:-|three_prime_utr|ENSG00000172139|control|control|control (ssRNA)
# RNA: GGGAGUUCUACAGUCCGACGAUCACUUUUUGCAAAAUUUCCUUGAUUUAAAAUAUUUGUUAUUUUAAAUAUACAAAACAUUUUAGAAAAUCUUAGAGUAAAUUUUAGUCUUAAAGCCAGAAAAUAAGUUUAUAGCCAUCUAGACAACAGAGGAUUGAGCAUCA
# B11: chr11:118750849:118750950:-|3pUTR|ENSG00000110367|msi1|total|mutant (ssRNA)
# RNA: GGGAGUUCUACAGUCCGACGAUCAUUCCCGAAAGUACUUUGGCCUCGUGCUGCCGAGAGCAGAUUUCUAUGGUACCCUGUGUCCGUAAAGGGGCCCAGAAAUCUGGGAUGUACUGUUUGCUGCCACACUGUCUCAUCCCGUACCAACAGAGGAUUGAGCAUCA
# B12: chr10:32033860:32033975:-|CDS|ENSG00000170759|unk|FALSE|unique (ssRNA)
# RNA: GGGAGUUCUACAGUCCGACGAUCCACAGUGGAUAAAGAUAUUACUCUUACCAAUGAUAAACCAGCAACCGCAAUUGGAGUUAUAGGAAAUUUUACUGAUGCUGAAAGAAGAAAGUGUGAAGAAGAAAUUGCUAAAUUAUACAACAACAGAGGAUUGAGCAUCA
# B13: chr2:205797254:205797461:+|3pUTR|ENSG00000118257|msi1|FALSE|unique (ssRNA)
# RNA: GGGAGUUCUACAGUCCGACGAUCUCACCCUCCCAUGAUGCGCAGUGUUCAGAAAGCUGGUAAGUCCUAGGGAUUUCCAGAAGUAGCCUGCAGAAGAAGGUAAGUUUGAAAGCCACUCCAGGGGUCCUGAUGCUGUCAUGCUCACAACAGAGGAUUGAGCAUCA
# B14: ENSG00000107863:be:win_2651|CDS|ENSG00000107863|bound_else_gene|NA|bound_elsewhere_windowed (ssRNA)
# RNA: GGGAGUUCUACAGUCCGACGAUCAGGGUCUGGAUGAUUACAGAGAAGAUGCAAAAUUGUCCUUUAAGCACGUAUCUAGUCUGAAGGGAAUCAAGAUCGCAGACAGCCAAAAGUCAUCAGAAGACUCUGGGUCCAGAAAAGAUUCAACAGAGGAUUGAGCAUCA
# Biological target: MSI1 full-length (mouse, UniProt Q61474 1-362)
# Assay: nsRBNS (natural sequence RNA bind-n-seq); RBNS binding buffer (assumed for nsRBNS): 25 mM Tris pH 7.5, 150 mM KCl, 3 mM MgCl2, 0.01% Triton X-100, 500 ug/ml BSA, 20 U/ml SUPERase-In, 4 C; UNK is unkempt and MSI1 is Musashi-1; names of the RNAs are library labels; protein concentration not given here; high values mean tight binding
# MSI1 full-length, sequence (Q61474 whole entry): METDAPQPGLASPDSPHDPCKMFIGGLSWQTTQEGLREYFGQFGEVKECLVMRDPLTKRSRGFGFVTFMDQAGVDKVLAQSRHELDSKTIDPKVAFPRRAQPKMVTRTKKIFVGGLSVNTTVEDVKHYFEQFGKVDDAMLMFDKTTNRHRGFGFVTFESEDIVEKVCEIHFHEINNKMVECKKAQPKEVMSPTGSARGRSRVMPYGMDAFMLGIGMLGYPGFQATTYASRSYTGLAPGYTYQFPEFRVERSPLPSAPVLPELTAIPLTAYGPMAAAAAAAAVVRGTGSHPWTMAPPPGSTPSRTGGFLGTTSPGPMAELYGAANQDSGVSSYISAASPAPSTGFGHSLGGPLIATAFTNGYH
row,Binder,binding signal
1,B1,15.5 enrichment R
2,B2,30.1 enrichment R
3,B3,6.12 enrichment R
4,B4,1.67 enrichment R
5,B5,7.83 enrichment R
6,B6,83.7 enrichment R
7,B7,33.5 enrichment R
8,B8,0.392 enrichment R
9,B9,11.2 enrichment R
10,B10,14.9 enrichment R
11,B11,0.539 enrichment R
12,B12,1.59 enrichment R
13,B13,0.607 enrichment R
14,B14,0.365 enrichment R

# — publication PMC12136788
